PubChem BioAssay (Tox21)
Where “and” joins values, the source holds several entries; their conditions need not be identical. Equal entries are not always repeated. Results filed as inconclusive are left out. A structure can be active in one record and inactive in another. Calls of active or inactive are those of the source. Unless noted, calls follow the shape of the dose curve; as a rule, active = well fitted curve in the direction sought with a large enough effect in the repeat runs; inconclusive = weak or mixed curves; inactive = no such curve, though single readings can be large; an effect the other way counts as inactive or inconclusive.

Key:
[1] = molecular target: Thyrotropin receptor (Homo sapiens) (UniProt P16473); assay: qHTS assay to identify small molecule agonists of the thyroid stimulating hormone receptor (TSHR) signaling pathway (AID 1224843; calls by dose curve; also: nearly all actives have a fitted effect of over 45% in size)
Thyrotropin receptor (Homo sapiens), sequence (P16473 whole entry, looked up): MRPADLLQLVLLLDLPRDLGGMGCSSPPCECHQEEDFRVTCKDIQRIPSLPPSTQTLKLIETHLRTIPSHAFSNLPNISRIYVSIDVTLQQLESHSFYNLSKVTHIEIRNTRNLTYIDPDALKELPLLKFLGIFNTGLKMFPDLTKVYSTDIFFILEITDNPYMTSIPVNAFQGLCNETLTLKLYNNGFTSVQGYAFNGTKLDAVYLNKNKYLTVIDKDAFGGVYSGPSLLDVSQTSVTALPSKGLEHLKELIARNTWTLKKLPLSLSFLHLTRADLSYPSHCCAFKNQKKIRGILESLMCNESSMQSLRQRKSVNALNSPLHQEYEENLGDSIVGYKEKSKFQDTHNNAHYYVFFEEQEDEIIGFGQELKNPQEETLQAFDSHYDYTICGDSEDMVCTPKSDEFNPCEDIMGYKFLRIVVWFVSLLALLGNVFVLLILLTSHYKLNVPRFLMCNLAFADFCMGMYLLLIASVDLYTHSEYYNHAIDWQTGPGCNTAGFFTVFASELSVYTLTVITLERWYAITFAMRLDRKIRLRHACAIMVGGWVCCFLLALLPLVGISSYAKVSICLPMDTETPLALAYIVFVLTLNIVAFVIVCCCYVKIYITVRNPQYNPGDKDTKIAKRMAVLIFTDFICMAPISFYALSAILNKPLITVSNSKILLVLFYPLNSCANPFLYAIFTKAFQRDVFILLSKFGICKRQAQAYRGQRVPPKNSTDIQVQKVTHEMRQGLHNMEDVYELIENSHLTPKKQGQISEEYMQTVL
Method in brief: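 Cell line HEK293 with TSHR; density 800/well. Exposure 30 min RT. Readout HTRF cAMP (cAMP-d2/anti-cAMP-cryptate), 1 h RT before reading.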

[2] = qHTS assay to identify small molecule agonists of the hypoxia (HIF-1) signaling pathway - cell viability counter screen (AID 1224844; calls by dose curve; also: nearly all actives have a fitted effect of over 50% in size)
Method in brief: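 HRE-bla ME-180 cells, 2,000/well in 0.5% dialyzed FBS medium, treated 17 h at 37C with compounds. Viability read in the same wells as the bla reporter, by CellTiter-Glo luminescence after 30 min at room temperature.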

[3] = qHTS assay to identify small molecule agonists of H2AX (AID 1224845; active = well fitted activation curve with a large enough effect in the signal ratio in the repeat runs, not every such curve was filed as active; the % refers to the signal ratio)
Method in brief: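 Wild-type CHO-K1 cells plated overnight, then exposed 3 hr at 37C to compounds at 15 concentrations (0.76% DMSO). Lysed, then HTRF anti-pH2AX(S139)-cryptate/anti-H2AX-d2 detection after 24 hr at room temperature; emissions 665 and 620 nm.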

[4] = qHTS assay to identify small molecule agonists of the hypoxia (HIF-1) signaling pathway (AID 1224846; active = well fitted activation curve with a large enough effect in the signal ratio in the repeat runs, not every such curve was filed as active; the % refers to the signal ratio)
Method in brief: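 HRE-bla ME-180 beta-lactamase reporter cells in medium with 0.5% dialyzed FBS, pre-incubated 5 h then exposed to compounds 17 h at 37C, 5% CO2; reporter induction read with CCF4-AM FRET substrate.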

[5] = qHTS assay to identify small molecule agonists of H2AX - cell viability counter screen (AID 1224847; calls by dose curve; also: top concentration of the series differs between compounds; nearly all actives have a fitted effect of over 30% in size)
Method in brief: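 Counter-screen for viability: CellTiter-Glo ATP luminescence read after 3 h compound treatment (15-point titration, 0.76% DMSO final) of CHO-K1 cells at 37C, with 30 min room-temperature reagent incubation.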

[6] = qHTS RealTime-Glo MT Cell Viability Assay in HepG2 cells - 24 hour (AID 1224867); also: nearly all actives have a fitted effect of over 50% in size
Method in brief: (§1)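 Luminescence read-out: viable HepG2 cells reduce a prosubstrate to a NanoLuc substrate, giving a signal proportional to live cell number. Reads taken at 0, 8, 16, 24, 32 and 40 h of compound exposure at 37 C.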

[7] = qHTS RealTime-Glo MT Cell Viability Assay in HEK293 cells - 32 hour (AID 1224868); also: top concentration of the series differs between compounds; nearly all actives have a fitted effect of over 50% in size
Method in brief: (§2)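 Nonlytic real-time viability readout: viable cells convert prosubstrate to NanoLuc substrate, giving luminescence proportional to live cell number. HEK293, 600 cells/well, compound added after 5 h, continuous culture at 37 C.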

[8] = A CellTox Green Cytotoxicity Assay to monitor cytotoxicity in HEK293 cells - 0 hour (AID 1224869); also: nearly all actives have a fitted effect of over 50% in size
Method in brief: (§3)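 HEK293 cells, 600/well, were preincubated 5 hours and then exposed to compounds at 37 C for up to 40 hours. A cell-impermeant cyanine dye staining dead-cell DNA was read by fluorescence at 0, 8, 16, 24, 32 and 40 h time points.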

[9] = qHTS RealTime-Glo MT Cell Viability Assay in HepG2 cells - 40 hour (AID 1224870); also: nearly all actives have a fitted effect of over 50% in size
Method in brief: (§4)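 HepG2 cells mixed with RealTime-Glo MT reagents (NanoLuc plus cell-permeant prosubstrate) were seeded at 600 cells/well, incubated 5 h at 37 C/5% CO2, then pinned with compounds in DMSO; nonlytic luminescence tracked viability during 40 h treatment.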

[10] = A CellTox Green Cytotoxicity Assay to monitor cytotoxicity in HEK293 cells - 40 hour (AID 1224871); also: nearly all actives have a fitted effect of over 45% in size
Method in brief: as §3

[11] = qHTS RealTime-Glo MT Cell Viability Assay in HEK293 cells - 16 hour (AID 1224872)
Method in brief: as §2

[12] = qHTS RealTime-Glo MT Cell Viability Assay in HepG2 cells - 8 hour (AID 1224873); also: nearly all actives have a fitted effect of over 55% in size
Method in brief: as §4

[13] = qHTS RealTime-Glo MT Cell Viability Assay in HEK293 cells - 40 hour (AID 1224874); conditions: RealTime-Glo luminescence; max response: stronger effect = lower value; also: nearly all actives have a fitted effect of over 50% in size
Method in brief: (§5)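 600 cells/well were plated with the nonlytic NanoLuc/prosubstrate reagent, pre-incubated 5 h, then given 23 nL of compound in DMSO. Incubation at 37 C for 40 h, with luminescence from viable-cell-reduced substrate read repeatedly from 0 h.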

[14] = A CellTox Green Cytotoxicity Assay to monitor cytotoxicity in HEK293 cells - 24 hour (AID 1224875); also: series mostly up to about 77 µM; nearly all actives have a fitted effect of over 45% in size
Method in brief: as §3

[15] = A CellTox Green Cytotoxicity Assay to monitor cytotoxicity in HepG2 cells - 16 hour (AID 1224876); also: nearly all actives have a fitted effect of over 45% in size
Method in brief: (§6)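 HepG2 cells, 600/well, preincubated 5 h with CellTox Green dye, then exposed to Tox21 compounds in DMSO at 37 C for up to 40 h. Dead-cell DNA fluorescence read at the indicated time point.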

[16] = qHTS RealTime-Glo MT Cell Viability Assay in HepG2 cells - 32 hour (AID 1224877); also: nearly all actives have a fitted effect of over 55% in size
Method in brief: as §1

[17] = A CellTox Green Cytotoxicity Assay to monitor cytotoxicity in HepG2 cells - 24 hour (AID 1224878); also: nearly all actives have a fitted effect of over 45% in size; also: potency is read from the fitted curve at half-maximal effect
Method in brief: as §6

[18] = A CellTox Green Cytotoxicity Assay to monitor cytotoxicity in HepG2 cells - 40 hour (AID 1224879); also: nearly all actives have a fitted effect of over 40% in size; also: potency is read from the fitted curve at half-maximal effect
Method in brief: as §6

[19] = qHTS RealTime-Glo MT Cell Viability Assay in HEK293 cells - 0 hour (AID 1224880)
Method in brief: as §5
% is scaled to controls: 0 for no effect and ±100 for the full control effect.

CC(C)=CCl
inactive: outcome [1] | outcome [2] | outcome [3] | outcome [4] | outcome [5] | Potency [6] | Potency [7] | outcome [8] | outcome [9] | Potency [10] | Potency [11] | Potency [12] | max response [13] 8.16% and 2.09% | Potency [14] | outcome [15] | outcome [16] | Potency [17] | Potency [18] | outcome [19]

CC(=O)c1ccc(O)cc1
inactive: outcome [1] | outcome [2] | outcome [3] | outcome [4] | outcome [5] | Potency [6] | Potency [7] | outcome [8] | outcome [9] | Potency [10] | Potency [11] | Potency [12] | max response [13] 0.924% and -3% | Potency [14] | outcome [15] | outcome [16] | Potency [17] | Potency [18] | outcome [19]

C=Cc1ccc(C)cc1
inactive: outcome [1] | outcome [2] | outcome [3] | outcome [4] | outcome [5] | Potency [6] | Potency [7] | outcome [8] | outcome [9] | Potency [10] | Potency [11] | Potency [12] | max response [13] -4.48% and 7.7% | Potency [14] | outcome [15] | outcome [16] | Potency [17] | Potency [18] | outcome [19]

COCCCN
inactive: outcome [1] | outcome [2] | outcome [3] | outcome [4] | outcome [5] | Potency [6] | Potency [7] | outcome [8] | outcome [9] | Potency [10] | Potency [11] | Potency [12] | max response [13] 3.35% and 3.08% | Potency [14] | outcome [15] | outcome [16] | Potency [17] | Potency [18] | outcome [19]

Clc1ccccn1
inactive: outcome [1] | outcome [2] | outcome [3] | outcome [4] | outcome [5] | Potency [6] | Potency [7] | outcome [8] | outcome [9] | Potency [10] | Potency [11] | Potency [12] | max response [13] 5.77% and 7.16% | Potency [14] | outcome [15] | outcome [16] | Potency [17] | Potency [18] | outcome [19]

CCCCC(C=O)CC (stereo not drawn)
inactive and 14.6 µM (active): Potency [17] | Potency [18]
inactive: outcome [1] | outcome [2] | outcome [3] | outcome [4] | outcome [5] | Potency [6] | Potency [7] | outcome [8] | outcome [9] | Potency [10] | Potency [11] | Potency [12] | max response [13] -0.352% and 2.13% | Potency [14] | outcome [15] | outcome [16] | outcome [19]

C=CCc1ccc(OC)c(OC)c1
inactive: outcome [1] | outcome [2] | outcome [3] | outcome [4] | outcome [5] | Potency [6] | Potency [7] | outcome [8] | outcome [9] | Potency [10] | Potency [11] | Potency [12] | max response [13] 0.535% and 0.477% | Potency [14] | outcome [15] | outcome [16] | Potency [17] | Potency [18] | outcome [19]
